{
  "source": "PubChem BioAssay (EPA / NIEHS)",
  "note": "“And” between values parts separate entries of the source, which are not always exact repeats. Equal values may be shown once. A structure can be active in one record and inactive in another. The source made the active and inactive calls. The calls were made as follows: active = hit-call score of the fitted dose curve at least 0.9, where 1 is the maximum; inactive = score below 0.9.",
  "data": [
    {"assay": "CCTE_Shafer_MEA_acute_per_network_burst_spike_number_std: CCTE's Neural Acute Assay for Standard Deviation of Number of Spikes in a Network Burst, Shafer Lab (AID 2284020);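 also: fitted for decrease in spike-number SD versus DMSO so actives lower it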", "procedure": "CCTE_Shafer_MEA_acute assay is conducted using Axion Biosystems 48 well microelectrode array (MEA) plates and Maestro recording system. Each well of the MEA plate contains a grid of 16 microelectrodes embedded in the culture surface. Electrically active cells, such as neurons, can be cultured over the electrodes, and electrical activity in these cells can be recorded extracellularly. The spontaneous firing of neurons is captured from each electrode on a microsecond timescale providing both temporally and spatially precise data. […] The CCTE_Shafer_MEA_acute assay uses primary cultures of rat cortical neurons. As these cultures mature over time, neural networks develop functional activity and form cohesive networks in which electrical activity can be highly coordinated. Baseline 40-minute recordings are made on days post-plating 13 or 15, followed by a secondary 40-minute recording after chemical exposure.CCTE_Shafer_MEA_acute_per_network_burst_spike_number_std is a component of the CCTE_Shafer_MEA_acute assay. It measures the standard deviation of the number of spikes (action potential firings) in a network burst (temporally-clustered group of spikes across multiple electrodes) during a recording in a microelectrode array (MEA) using Axion Biosystems Maestro 768 channel amplifier with the AxIS adaptive spike detector. The recordings before and after chemical treatment are used to calculate a percent change in the standard deviation of the number of spikes in network bursts in each well.Data from the assay component CCTE_Shafer_MEA_acute_burst_spike_number_std was analyzed into 1 assay endpoint. This assay endpoint, CCTE_Shafer_MEA_acute_burst_spike_number_std, was analyzed in the negative analysis fitting direction relative to DMSO as the negative control and baseline of activity. Using a type of functional reporter, gain or loss-of-signal activity can be used to understand electrical activity.\nSpontaneous activity in the cortical cultures was recorded using an Axion Biosystems Maestro 768 channel amplifier and Axion Integrated Studios (AxIS) v1.8 (or later) software. The amplifier recorded from all channels simultaneously (gain = 1200 x; sampling rate = 12.5 kHz/channel): raw signals were filtered with a Butterworth band-pass filter (300-5000 Hz), which filters out slower local field potentials leaving only fast potentials, i.e., \"spikes\", arising from extracellular currents associated with action potentials (Pine 2006; Wheeler and Nam 2011). On-line spike detection of filtered signals was conducted with the AxIS adaptive spike detector, using a threshold of 8x the root mean squared (rms) noise on each channel. Any electrodes with rms noise levels greater than 5 uV were grounded (e.g., no data were recorded). Once grounded, an electrode was grounded for the duration of the experiment. All recordings were conducted at 37 C. Wells were deemed usable if on the day of the exposure >/= 10 electrodes were active (defined as >/= 5 spikes/min). On DIV 13 or 15, a minimum of three wells from one cortical culture preparation were treated with each compound (0.03-40 uM). Prior to recording baseline activity, each mwMEA plate was placed in the Maestro at 37 C and allowed to sit for 20 min while firing rates stabilized. Baseline activity (40 min) was recorded before the addition of each compound. An additional 40 min of spontaneous activity was recorded in the presence of each compound. Changes in network parameters relative to baseline were assessed following compound treatment.", "values": [
      {"smiles": "CNC(=O)CSP(=S)(OC)OC", "outcome": "inactive"},
      {"smiles": "CC(C)N(C(=O)COc1nnc(C(F)(F)F)s1)c1ccc(F)cc1", "AC50": "1.32 µM (active)", "outcome": "inactive"},
      {"smiles": "O=S1OCC2C(CO1)C1(Cl)C(Cl)=C(Cl)C2(Cl)C1(Cl)Cl", "note": "(stereo not given)", "AC50": "0.348 µM (active)", "outcome": "inactive"},
      {"smiles": "O=C(O)CCCOc1ccc(Cl)cc1Cl", "outcome": "inactive"},
      {"smiles": "C[C@H]1[C@H](c2ccc(Cl)cc2)SC(=O)N1C(=O)NC1CCCCC1", "AC50": "20 µM (active)"},
      {"smiles": "N#Cc1c(Cl)c(Cl)c(Cl)c(C#N)c1Cl", "outcome": "inactive"},
      {"smiles": "CNC(=O)/C=C(\\C)OP(=O)(OC)OC", "outcome": "inactive"},
      {"smiles": "O=S(=O)(O)C(F)(F)C(F)(F)C(F)(F)C(F)(F)C(F)(F)C(F)(F)C(F)(F)C(F)(F)F", "outcome": "inactive"},
      {"smiles": "CC1(C)C(C=C(Cl)Cl)C1C(=O)OC(C#N)c1ccc(F)c(Oc2ccccc2)c1", "note": "(stereo not given)", "AC50": "81.2 nM (active) and 622 nM (active)"},
      {"smiles": "CCC(C)Nc1c([N+](=O)[O-])cc(C(C)(C)C)cc1[N+](=O)[O-]", "note": "(stereo not given)", "outcome": "inactive"},
      {"smiles": "CC[C@H](C)[C@H]1O[C@]2(C=C[C@@H]1C)C[C@@H]1C[C@@H](C/C=C(\\C)[C@@H](O[C@H]3C[C@H](OC)[C@@H](O[C@H]4C[C@H](OC)[C@@H](O)[C@H](C)O4)[C@H](C)O3)[C@@H](C)/C=C/C=C3\\CO[C@@H]4[C@H](O)C(C)=C[C@@H](C(=O)O1)[C@]34O)O2", "note": "(tested in a mixture with another compound)", "AC50": "0.00528 µM (active)"},
      {"smiles": "CCCN(CCOc1c(Cl)cc(Cl)cc1Cl)C(=O)n1ccnc1", "AC50": "32.6 µM (active)"},
      {"smiles": "CC(C)OC(=O)Nc1cccc(Cl)c1", "AC50": "25.2 µM (active)"},
      {"smiles": "O=C1c2ccccc2C(=O)N1SC(Cl)(Cl)Cl", "outcome": "inactive"},
      {"smiles": "O=[N+]([O-])/N=C1\\NCCN1Cc1ccc(Cl)nc1", "outcome": "inactive"},
      {"smiles": "Oc1ccc(Cl)cc1Cc1ccccc1", "outcome": "inactive"},
      {"smiles": "N#CN", "outcome": "inactive"},
      {"smiles": "ClC1C(Cl)C(Cl)C(Cl)C(Cl)C1Cl", "note": "(stereo not given)", "outcome": "inactive"},
      {"smiles": "CCC(C)(C)C(=O)OC1=C(c2ccc(Cl)cc2Cl)C(=O)OC12CCCCC2", "outcome": "inactive"},
      {"smiles": "Oc1cc(Cl)ccc1Oc1ccc(Cl)cc1Cl", "outcome": "inactive"},
      {"smiles": "CCCN(CCC)c1c([N+](=O)[O-])cc(C(F)(F)F)cc1[N+](=O)[O-]", "outcome": "inactive"},
      {"smiles": "Clc1ccccc1-c1nnc(-c2ccccc2Cl)nn1", "outcome": "inactive"},
      {"smiles": "COP(=S)(OC)Oc1ccc(SC)c(C)c1", "outcome": "inactive"}
    ]}
  ]
}
